Results from PMC5540273 (PLoS ONE, 2017).

test system: ACVRL1; conditions: concentration: 1 μM, replicates: in singlicate; n = 1
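Further: KINOMEscan kinase panel screen.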

Row | SMILES | %Inh
1 | COc1ccc(NC(=O)c2ccoc2)cc1-c1ccc(C(=O)NCC2CC2)cc1 [GW810437] | 10%
2 | CC(=O)Nc1cn2nc(Oc3cccc(NC(=O)c4cccc(C(F)(F)F)c4)c3)ccc2n1 | 0%
3 | Cc1ccc(C)c(NC(=O)Nc2ccc(C)c(-c3ccc(C(=O)Nc4ccncc4)cc3)c2)c1 [GSK1398473] | 0%
4 | CN(C)c1ncnc2nc[nH]c12 [SKF-31736] | 0%
5 | Cc1ccc(O)cc1Nc1ccnc2cc(-c3ccc(CN4CCCCC4)o3)ccc12 [GW557777] | 90.3%
6 | Cl.Cl.NCC(NC(=O)c1cc(-c2cccnc2)c(-c2ccnc3[nH]ccc23)s1)c1ccccc1 (centres unmarked) [GSK1323434] | 0%
7 | CC(C)NCC(Cc1ccccc1)NC(=O)c1cc(Br)c(-c2ccnc3[nH]ccc23)s1.Cl.Cl (centres unmarked) [GSK1383281] | 0%
8 | COc1cccc(NC(=O)NCCNc2ccnc(Nc3ccc(F)cc3)n2)c1 [GSK1379879] | 0%
9 | Cc1cc(-c2ccnc(Nc3cccc(C#N)c3)n2)cc(C)c1O [GSK1440913] | 17%
10 | Cc1ccc(O)cc1Nc1ccnc2ccc(C(C)(C)C)cc12 [GW856805] | 1%
11 | O=C(Nc1n[nH]c2nc(-c3ccccc3)ccc12)C1CC1 [SB-708999] | 0%
12 | Cl.Cl.NC(CNC(=O)c1cc(Br)c(-c2ccnc3[nH]ccc23)s1)c1ccccc1 (centres unmarked) [GSK1322949] | 0%
13 | Cn1cc(-c2cnc(N)c3c(-c4ccc5c(c4)CCN5C(=O)Cc4ccccc4)csc23)cn1 [GSK2593074] | 0%
14 | O=C1NC(=O)C(c2ccccc2Cl)=C1Nc1cccc(Cl)c1 [SB-342409] | 70%
15 | COc1ccc(C2=C(Nc3cccc(O)c3)C(=O)NC2=O)cc1 [SB-390766] | 0%
16 | CN(C)CCNS(=O)(=O)c1ccc(-c2ccnc3[nH]ccc23)cc1 [GSK977620] | 0%
17 | CC(C)c1nc(-c2cccc(NS(=O)(=O)c3c(F)cccc3F)c2)c(-c2ccnc(Nc3ccc(N4CCOCC4)nc3)n2)s1.Cl [GSK1723980] | 83%
18 | CCn1cnc2c(NCc3ccccc3)ncnc21 [SKF-96418] | 0%
19 | COC(=O)Nc1nc2cc(Oc3ccc(NC(=O)Nc4cccc(SC)c4)cc3)ccc2[nH]1.Cl [GW697999] | 0%

Row | SMILES | %Inh
20 | O=C(Nc1n[nH]c2nc(-c3cccc(O)c3)ccc12)C1CC1 [SB-711805] | 0%
21 | CN(c1ccc(F)c(NC(=O)c2cccc(OC(C)(C)C#N)c2Cl)c1)c1ccc2nc(NC(=O)C3CC3)sc2n1 | 0%
22 | Cc1nn2c(=O)cc(N3CCO[C@H](C)C3)nc2n1Cc1cccc(Cl)c1Cl [GSK2373693] | 0%
23 | Cl.O=C(Nc1ccc(Oc2ccc3[nH]c(NC(=O)c4ccco4)nc3c2)cc1)Nc1cc(C(F)(F)F)ccc1F [GW683134] | 0%
24 | N#CC1(c2cccc(C(=O)Nc3cccc(Oc4ccc5nc(NC(=O)C6CC6)sc5n4)c3)c2)CC1 | 0%
25 | COC(=O)Nc1nc2ccc(Oc3ccc(CC(=O)Nc4cc(C(F)(F)F)ccc4F)cc3)cc2[nH]1 [GW680903] | 0%
26 | O=C(Nc1n[nH]c2nc(-c3ccccc3O)ccc12)C1CC1 [SB-711880] | 0%
27 | CNc1nccc(-c2ccc3c(N)n[nH]c3c2)n1 [GSK2206003] | 0%
28 | O=C(Nc1n[nH]c2cc(-c3cccs3)ccc12)C1CC1 [SB-731284] | 0%
29 | CC(C)(C)c1ccc(C(=O)Nc2cn3cc(-n4ccnc4)ccc3n2)cc1 | 0%
30 | Cc1ccc(Nc2ccnc(Nc3ccc(C)c(F)c3)n2)cc1O.Cl [GW582868] | 62%
31 | Fc1cc(Cl)ccc1Nc1ccnc2cc(-c3ccc(CN4CCOCC4)o3)ccc12 [GW560109] | 65%
32 | Nc1cccc(-c2ccc3c(N)n[nH]c3c2)c1 [GSK2193613] | 0%
33 | Nc1ncnc2scc(-c3ccc(NC(=O)Cc4cc(F)ccc4F)cc3)c12.O=C(O)C(F)(F)F [SB-731254-M] | 0%
34 | COc1cccc(-c2nc(-c3ccccc3)[nH]c2-c2ccncc2)c1 [SB-610250] | 2%
35 | Cc1cccc(Nc2nc(NCCN)ncc2C(N)=O)c1 [GSK1292139] | 0%
36 | CN1CCN(Cc2ccc(NC(=O)Nc3ccc(N(C)c4ccnc(Nc5ccc(CS(C)(=O)=O)cc5)n4)cc3)cc2)CC1.Cl [GW827654] | 57%
37 | CN(c1ccc(NC(=O)Nc2cccc(Cl)c2)cc1)c1ccnc(N)n1.Cl [GW830707] | 9%

test system: T1, ADCK3; conditions: concentration: 1 μM, replicates: in singlicate; n = 1
T1 construct: gene CABC1

Row | SMILES | %Inh
38 | COc1ccc(NC(=O)c2ccoc2)cc1-c1ccc(C(=O)NCC2CC2)cc1 [GW810437] | 0%
39 | CC(=O)Nc1cn2nc(Oc3cccc(NC(=O)c4cccc(C(F)(F)F)c4)c3)ccc2n1 | 0%
40 | Cc1ccc(C)c(NC(=O)Nc2ccc(C)c(-c3ccc(C(=O)Nc4ccncc4)cc3)c2)c1 [GSK1398473] | 14%
41 | CN(C)c1ncnc2nc[nH]c12 [SKF-31736] | 0%
42 | Cc1ccc(O)cc1Nc1ccnc2cc(-c3ccc(CN4CCCCC4)o3)ccc12 [GW557777] | 4%
43 | Cl.Cl.NCC(NC(=O)c1cc(-c2cccnc2)c(-c2ccnc3[nH]ccc23)s1)c1ccccc1 (centres unmarked) [GSK1323434] | 97.5%
44 | CC(C)NCC(Cc1ccccc1)NC(=O)c1cc(Br)c(-c2ccnc3[nH]ccc23)s1.Cl.Cl (centres unmarked) [GSK1383281] | 14%
45 | COc1cccc(NC(=O)NCCNc2ccnc(Nc3ccc(F)cc3)n2)c1 [GSK1379879] | 14%
46 | Cc1cc(-c2ccnc(Nc3cccc(C#N)c3)n2)cc(C)c1O [GSK1440913] | 35%
47 | Cc1ccc(O)cc1Nc1ccnc2ccc(C(C)(C)C)cc12 [GW856805] | 0%
48 | O=C(Nc1n[nH]c2nc(-c3ccccc3)ccc12)C1CC1 [SB-708999] | 2%
49 | Cl.Cl.NC(CNC(=O)c1cc(Br)c(-c2ccnc3[nH]ccc23)s1)c1ccccc1 (centres unmarked) [GSK1322949] | 40%
50 | Cn1cc(-c2cnc(N)c3c(-c4ccc5c(c4)CCN5C(=O)Cc4ccccc4)csc23)cn1 [GSK2593074] | 7%
51 | O=C1NC(=O)C(c2ccccc2Cl)=C1Nc1cccc(Cl)c1 [SB-342409] | 20%
52 | COc1ccc(C2=C(Nc3cccc(O)c3)C(=O)NC2=O)cc1 [SB-390766] | 0%
53 | CN(C)CCNS(=O)(=O)c1ccc(-c2ccnc3[nH]ccc23)cc1 [GSK977620] | 10%
54 | CC(C)c1nc(-c2cccc(NS(=O)(=O)c3c(F)cccc3F)c2)c(-c2ccnc(Nc3ccc(N4CCOCC4)nc3)n2)s1.Cl [GSK1723980] | 100%
55 | CCn1cnc2c(NCc3ccccc3)ncnc21 [SKF-96418] | 0%
56 | COC(=O)Nc1nc2cc(Oc3ccc(NC(=O)Nc4cccc(SC)c4)cc3)ccc2[nH]1.Cl [GW697999] | 0%

Row | SMILES | %Inh
57 | O=C(Nc1n[nH]c2nc(-c3cccc(O)c3)ccc12)C1CC1 [SB-711805] | 0%
58 | CN(c1ccc(F)c(NC(=O)c2cccc(OC(C)(C)C#N)c2Cl)c1)c1ccc2nc(NC(=O)C3CC3)sc2n1 | 0%
59 | Cc1nn2c(=O)cc(N3CCO[C@H](C)C3)nc2n1Cc1cccc(Cl)c1Cl [GSK2373693] | 15%
60 | Cl.O=C(Nc1ccc(Oc2ccc3[nH]c(NC(=O)c4ccco4)nc3c2)cc1)Nc1cc(C(F)(F)F)ccc1F [GW683134] | 0%
61 | N#CC1(c2cccc(C(=O)Nc3cccc(Oc4ccc5nc(NC(=O)C6CC6)sc5n4)c3)c2)CC1 | 40%
62 | COC(=O)Nc1nc2ccc(Oc3ccc(CC(=O)Nc4cc(C(F)(F)F)ccc4F)cc3)cc2[nH]1 [GW680903] | 19%
63 | O=C(Nc1n[nH]c2nc(-c3ccccc3O)ccc12)C1CC1 [SB-711880] | 3%
64 | CNc1nccc(-c2ccc3c(N)n[nH]c3c2)n1 [GSK2206003] | 1%
65 | O=C(Nc1n[nH]c2cc(-c3cccs3)ccc12)C1CC1 [SB-731284] | 0%
66 | CC(C)(C)c1ccc(C(=O)Nc2cn3cc(-n4ccnc4)ccc3n2)cc1 | 2%
67 | Cc1ccc(Nc2ccnc(Nc3ccc(C)c(F)c3)n2)cc1O.Cl [GW582868] | 14%
68 | Fc1cc(Cl)ccc1Nc1ccnc2cc(-c3ccc(CN4CCOCC4)o3)ccc12 [GW560109] | 0%
69 | Nc1cccc(-c2ccc3c(N)n[nH]c3c2)c1 [GSK2193613] | 3%
70 | Nc1ncnc2scc(-c3ccc(NC(=O)Cc4cc(F)ccc4F)cc3)c12.O=C(O)C(F)(F)F [SB-731254-M] | 16%
71 | COc1cccc(-c2nc(-c3ccccc3)[nH]c2-c2ccncc2)c1 [SB-610250] | 8%
72 | Cc1cccc(Nc2nc(NCCN)ncc2C(N)=O)c1 [GSK1292139] | 5%
73 | CN1CCN(Cc2ccc(NC(=O)Nc3ccc(N(C)c4ccnc(Nc5ccc(CS(C)(=O)=O)cc5)n4)cc3)cc2)CC1.Cl [GW827654] | 0%
74 | CN(c1ccc(NC(=O)Nc2cccc(Cl)c2)cc1)c1ccnc(N)n1.Cl [GW830707] | 0%
